Reference: PubChem BioAssay (NCATS)
Results filed as inconclusive are left out. Calls of active or inactive are those of the source. Calls come from the whole dose curve; as a rule, active = well fitted inhibition curve with a large enough effect; inconclusive = small, poorly fitted or top-dose-only effect; inactive = flat fitted curve, though single readings scatter.

Assays:
Experiment in all cases: qHTS profiling for inhibitors of Plasmodium falciparum proliferation (AID 504749); note: nearly all actives have a fitted effect of over 60% in size
Conditions in all cases: P. falciparum in erythrocytes, SYBR Green DNA, 72 h
CP297 = test system: CP297
In short: (§1)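 Three-day growth assay of blood-stage parasites in erythrocytes (0.3% parasitemia, 2.5% hematocrit) at 37 C, 5% CO2, quantified by SYBR Green DNA staining after overnight detergent lysis.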

CP305 = test system: CP305
In short: as §1

CP315 = test system: CP315
In short: as §1

CP325 = test system: CP325
In short: as §1

CP329 = test system: CP329
In short: as §1

CP335 = test system: CP335
In short: as §1

DFO2036 = test system: DFO2036
In short: as §1

DIV14 = test system: DIV14
In short: as §1

DIV17 = test system: DIV17
In short: as §1

DIV30 = test system: DIV30
In short: as §1

Dd2 = test system: Dd2
In short: as §1

ECU = test system: ECU
In short: as §1

GB4 = test system: GB4
In short: as §1

HB3 = test system: HB3
In short: as §1

ICS = test system: ICS
In short: as §1

N140 = test system: N140
In short: as §1

P93_24 = test system: P93_24
In short: as §1

P94_40 = test system: P94_40
In short: as §1

PAD = test system: PAD
In short: as §1

JCK = test system: JCK
In short: as §1

Measured: Potency
Potency is the fitted concentration of half-maximal effect.

CC[C@]1(O)CC2CN(CCc3c([nH]c4ccccc34)[C@@](C(=O)OC)(c3cc4c(cc3OC)N(C)[C@H]3[C@@](O)(C(=O)OC)[C@H](OC(C)=O)[C@]5(CC)C=CCN6CC[C@]43[C@@H]65)C2)C1 (some centres undefined)
active: CP297 3010 nM | CP305 3380 nM | CP315 1690 nM | CP325 3380 nM | CP329 2390 nM | CP335 675 nM | DFO2036 3550 nM | DIV14 6750 nM | DIV17 6750 nM | DIV30 1900 nM | Dd2 178 nM | ECU 2240 nM | GB4 1900 nM | HB3 398 nM | ICS 708 nM | N140 2820 nM | P93_24 1260 nM | P94_40 1000 nM | PAD 4470 nM

CC(=O)O[C@H]1C(=O)[C@@]2(C)[C@H]([C@H](OC(=O)c3ccccc3)[C@]3(O)C[C@H](OC(=O)[C@H](O)[C@@H](NC(=O)c4ccccc4)c4ccccc4)C(C)=C1C3(C)C)[C@]1(OC(C)=O)CO[C@@H]1C[C@@H]2O
active: CP297 757 nM | CP305 601 nM | CP315 478 nM | CP325 536 nM | CP329 601 nM | CP335 269 nM | DFO2036 282 nM | DIV14 953 nM | DIV17 953 nM | DIV30 601 nM | Dd2 126 nM | ECU 891 nM | GB4 338 nM | HB3 1000 nM | ICS 398 nM | JCK 11200 nM | N140 631 nM | P93_24 631 nM | P94_40 355 nM | PAD 708 nM
